Candida biofilm – kills Candida albicans biofilms. inhibition, % at 6 µM. AID 834. C. albicans biofilm + clotrimazole, Alamar Blue. 85,000 tested, 0.14% active;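 active means inhibition above 20%; inactive means inhibition below 20%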;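 further: preformed 24 hr biofilms exposed to compound for 48 hr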
E-sel TNF inh – TNF alpha driven E-selectin expression inhibition; HUVEC TNFa-induced E-selectin immunofluorescence, high content; inhibition, % at 2 µM; 120,000 tested, 0.71% active; AID 1246;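 active means inhibition above the batch mean plus 3 SD, and confirmed as a hit on visual image review, cut at about 43% in these data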
ERb SRC1 inh – ER-beta (human) coactivator binding inhibition; Q92731; TR-FRET ER-beta LBD / SRC1-Cy5 peptide binding; receptor agonist-loaded with 1 µM estradiol; inhibition, % at 25.6 µM; 86,000 tested, 1.3% active;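 active means compounds whose percent inhibition of the receptor-coactivator binding signal exceeds about 50% in the single-dose screen, limit read from the data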
ERa coact inh – blocks coactivator binding to human estrogen receptor alpha | P03372 | TR-FRET ER-alpha LBD / SRC-1 peptide, estradiol-bound | inhibition, % at 25.6 µM | 86,000 tested, 1.7% active | AID 629; in the data active means inhibition above about 50%
Target sequence (P03372 whole entry, looked up, the tested form may be a part): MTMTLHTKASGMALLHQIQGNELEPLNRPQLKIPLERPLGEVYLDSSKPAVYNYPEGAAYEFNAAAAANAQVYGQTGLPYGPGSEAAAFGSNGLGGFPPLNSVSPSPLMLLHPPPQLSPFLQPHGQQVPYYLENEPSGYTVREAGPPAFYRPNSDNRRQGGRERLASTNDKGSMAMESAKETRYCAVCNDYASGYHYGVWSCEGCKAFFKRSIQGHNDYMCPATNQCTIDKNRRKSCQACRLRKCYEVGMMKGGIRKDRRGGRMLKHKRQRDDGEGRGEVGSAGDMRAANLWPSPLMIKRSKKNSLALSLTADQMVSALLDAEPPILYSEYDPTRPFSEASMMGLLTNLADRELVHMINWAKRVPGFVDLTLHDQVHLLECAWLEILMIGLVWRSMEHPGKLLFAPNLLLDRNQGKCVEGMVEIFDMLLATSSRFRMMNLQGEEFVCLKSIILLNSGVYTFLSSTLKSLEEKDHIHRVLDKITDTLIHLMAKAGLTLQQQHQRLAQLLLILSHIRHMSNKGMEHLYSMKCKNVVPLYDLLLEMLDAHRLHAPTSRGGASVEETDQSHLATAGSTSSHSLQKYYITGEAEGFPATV
cytoskel mod – cytoskeleton assembly modification | AID 836 | HUVEC TNFa F-actin phalloidin imaging, high content | 91,000 tested, 0.18% active | inhibition, % at 2 µM;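 active means inhibition above the batch mean plus 3 SD and confirmed as a hit by visual image inspection, cut at about 30% in these data, passing the limit was not always enough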
ERa coact pot – ER-alpha (human) coactivator binding potentiation; TR-FRET ERalpha-LBD/SRC-Cy5 coactivator binding, 2 h; 100 = basal binding, no effect; P03372; coactivator binding (% of control), % at 25.6 µM; 86,000 tested, 1.3% active; AID 639; in the data active means activity above about 200%;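 further: binding measured in presence of low estradiol as agonist stimulus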
Hits are given with their value; i = inactive; ? = inconclusive; nt = not tested or not shown; [ ] = dose if it differs, or a comment. Hits are enriched below; roughly 2.9% of the tested compounds scored in any of these assays.

SMILES	Candida biofilm	E-sel TNF inh	ERb SRC1 inh	ERa coact inh	cytoskel mod	ERa coact pot
Cc1cc(=O)[nH]c(SCC(=O)Nc2nc3c(s2)CCCC3)n1	nt	i	78	i	i	i
O=C(O)c1cccc(-n2cccc2/C=N/O)c1	i	i	77[fluorescence artefact?]	76[fluorescence artefact?]	i	i
C#Cc1ccc(C(=O)Nc2cc(C(N)=O)ccc2N2CCOCC2)cc1	i	nt	i	68.9[fluorescence artefact?]	nt	i
COc1cc2c(C#N)c(N3CCOCC3)nc(N)c2c(N)n1	i	i	75[fluorescence artefact?]	i	i	i
CCOC(=O)c1ccc(Nc2nc(-c3cccnc3)nc3ccccc23)cc1	nt	i	nt	nt	i	nt
O=C(Nc1nc(-c2ccc(S(=O)(=O)N3CCCC3)cc2)cs1)c1cccs1	i	i	i	i	i	324[fluorescence artefact?]
CCOc1ccc(CC2S/C(=N/c3ccccn3)NC2=O)cc1 (stereo not given)	i	i	i	i	i	331
O=C(CSc1nnnn1-c1ccccc1)Nc1nsc(-c2ccc(Cl)cc2)n1	i	i	i	73	nt	i
CC(C)C(=O)Nc1ccc2oc(-c3cc(F)c(F)cc3Cl)nc2c1	i	i	i	i	i	217
N#Cc1cc(Oc2cccnc2)c(Oc2cccnc2)cc1C#N	i	i	61[fluorescence artefact?]	i	i	i
Fc1cccc(F)c1CSc1nc2ccccc2[nH]1	i	75	i	i	nt	i
N#Cc1c(N)nc(SC2CCCCC2=O)c(C#N)c1-c1ccco1 (stereo not given)	i	nt	i	i	i	216.8[fluorescence artefact?]
COCCOC(=O)c1c(C)oc2ccc(NS(=O)(=O)c3ccc(C(=O)O)cc3)cc12	i	nt	54[fluorescence artefact?]	i	nt	i
O=C(c1cnn2c(C(F)(F)F)cc(-c3ccco3)nc12)N1CCc2ccccc2C1	i	i	i	i	i	i
CCOC(=O)N1CCN(S(=O)(=O)Cc2ccccc2)CC1	i	i	i	i	i	i
COc1ccc(CCNC(=O)c2nnc(Cc3ccc(Cl)cc3)o2)cc1OC	i	nt	i	i	i	i
C=CCOC(=O)C1=C(C)NC(SCC(=O)Nc2ccc(C)c(Cl)c2)=C(C#N)C1c1ccco1 (stereo not given)	i	nt	i	94[fluorescence artefact?]	i	i
COc1cc(C2Nc3cccc4cccc(c34)N2)ccc1OC(C)=O	i	nt	i	i	i	i
COc1ccc2c(c1)c(=O)oc1cc(OCC(=O)N3CCc4ccccc4C3)ccc12	i	nt	62	71[fluorescence artefact?]	i	237[fluorescence artefact?]
COC(=O)c1ccccc1NC(=O)c1ccc(-c2cccc(Cl)c2)o1	i	44	i	i	?	i
Cc1ccccc1-n1nc2c(c1NC(=O)c1ccc(Br)o1)CSC2	i	nt	i	i	i	207[fluorescence artefact?]
O=C(Nc1nc(-c2ccccc2)cs1)C1CCCN(S(=O)(=O)c2ccccc2)C1 (stereo not given)	i	nt	i	i	i	i
COc1ccccc1NC(=O)/C(C#N)=C/c1cc([N+](=O)[O-])ccc1N1CCCC1	nt	i	nt	nt	nt	nt
CCN(CC)S(=O)(=O)c1ccc(C(=O)NCc2cccs2)cc1	nt	i	nt	nt	i	nt
O=C1c2ccccc2C(Nc2ccc3c(c2)OCCO3)N1Cc1ccc2c(c1)OCO2 (stereo not given)	i	nt	i	i	i	i
SMILES	Candida biofilm	E-sel TNF inh	ERb SRC1 inh	ERa coact inh	cytoskel mod	ERa coact pot
Cc1cc(C(F)F)n2nc(C(=O)Nc3cccnc3Cl)nc2n1	i	i	i	i	i	i
O=C(c1cccs1)N(C(=O)c1cccs1)c1ccc(Br)cn1	i	45	i	i	i	i
O=C(N/C(=C/c1cccc([N+](=O)[O-])c1)C(=O)N1CCCCC1)c1cccs1	nt	i	nt	nt	nt	nt
O=C(NNc1ncccc1Cl)c1c(Cl)cccc1Cl	nt	i	nt	nt	nt	nt
Cc1cc(NC(=O)c2cn(C3CCCCC3)c(=O)c3c2c2ccccc2n3C)no1	i	nt	i	i	i	200[fluorescence artefact?]
O=C(Nc1ccc(-c2nc3ccccc3o2)cc1)c1cccnc1	i	i	i	i	i	i
ON=Cc1cccn1-c1ccccc1	nt	i	i	i	i	i
CN(C(=O)CO/N=C/c1ccc(OC(F)F)cc1)C1CCS(=O)(=O)C1 (stereo not given)	nt	i	nt	nt	nt	nt
O=C(COC(=O)c1ccccc1NC(=O)c1ccco1)NCCC1=CCCCC1	i	i	98[fluorescence artefact?]	i	nt	i
Cc1ccc(OCC(=O)N2CCC(N3CCCCCC3)CC2)cc1	i	nt	i	i	i	i
Cn1c(SCC(=O)N2CCCCC2)nc2c([nH]c3ccccc32)c1=O	i	i	i	i	i	i
COCCOC(=O)C1=C(C)NC(SCC(=O)NC(C)(C)C)=C(C#N)C1c1ccco1 (stereo not given)	i	nt	i	i	i	i
CCOc1ccc(N(CC(=O)NCc2ccco2)S(=O)(=O)c2ccc(OC)c(OC)c2)cc1	i	i	i	i	i	i
